Assay outcomes: PubChem BioAssay, National Center for Advancing Translational Sciences (NCATS)
FMDV FLuc: Primary qHTS Assay for Foot and Mouth Disease Virus Antivirals against NCGC Sytravon and CBC Compound Libraries: Firefly Luciferase Signal; hit rate 0.23% among 120,000; Potency, µM (series often up to 57.5 µM), for inactives: top-dose activity change, negative = inhibition, actives largely listed as inhibitors; FMDV antiviral cell assay, firefly luciferase signal; note: nearly all actives have a fitted effect of over 60% in size
FMDV Renilla: Primary qHTS Assay for Foot and Mouth Disease Virus Antivirals against NCGC Sytravon and CBC Compound Libraries: Renilla Luciferase Signal; AID 1745857, 2022; Potency, µM (top dose mostly 57.5 µM), for the others: at the top dose activity change, negative = inhibition, most hits filed as inhibitors; FMDV replicon cells, Renilla luciferase signal; hit rate 0.32% among 120,000; note: nearly all actives have a fitted effect of over 55% in size
Starred values were filed as active, the others as inactive; ? = inconclusive; [ ] = remark or other dose. Sampled rows, rich in hits. Any-hit rate of the full collection: about 0.45%. Calls come from the whole dose curve. % is set by controls: 0 for no effect and ±100 for the full control effect; potency is the fitted concentration of half-maximal effect.

SMILES	FMDV FLuc	FMDV Renilla
Cc1ccc(Nc2nc(CN3CCN(S(=O)(=O)c4cc(C)ccc4C)CC3)cs2)cc1	?	8.9µM*
CC1=C2C(=O)CC(C)CC2=Nc2ccccc2N1 (configuration not stated)	11%	2%
Cc1ccc(Nc2nc(C(=O)N3CCC(C(=O)NCc4ccccc4)CC3)cs2)cc1	48%	11%
CONC(=O)COc1ccc(C(C)C)c(C)c1	15%	1%
O=C(CSCc1coc(-c2ccc(Cl)cc2)n1)N1CCCCC1	-13%	20µM*
COc1ccc(NC(=O)CCc2c(C)nc3cc(-c4cccc(F)c4)nn3c2C)cc1Cl	28µM*	-6%
CC(=O)c1ccc(NC(=O)C2=Cc3sc4c(c3CS2)CCCC4)cc1	15%	3%
O=S(=O)(Nc1nc2ccccc2nc1Nc1ccc(F)cc1)c1cccc(Cl)c1	6.3µM*	?
O=S(=O)(c1ccc(-c2csc(Nc3ccccc3)n2)cc1)N1CCOCC1	19%	8%
CCn1cc(C(=O)Cn2c(C)nc3ccccc32)c2ccccc21	?	8.9µM*
N#CC(C#N)=c1[nH]c2ccccc2/c1=C\c1ccccc1	4%	4%
N#Cc1ccc(C(=O)Nc2ccc3nc(CCc4ccccc4)[nH]c3c2)cc1	-7%	-10%
C[N+](CCOCc1ccccc1)(CCOCc1ccccc1)CCOCc1ccccc1	?	28µM*
CN1CCN(c2nc(-c3cn(CCC#N)c4ccccc34)cs2)CC1	-8%	-9%
CC12CC[C@H]3[C@@H](CCC4(O)CC(O)CCC34/C=N/O)C1(O)CCC2C1=CC(=O)OC1 (some centres not stated)	1.4µM*	1.8µM*
COc1ccccc1Nc1nc2ccccc2nc1NS(=O)(=O)c1ccc(Cl)s1	1%	2%
Cc1ccccc1COC(=O)c1cnccn1	-3%	1%
Cc1cc(N2CCCC2)nc(Nc2ccc(NC(=O)c3c(F)cccc3F)cc2)n1	24%	5%
O=[N+]([O-])c1ccc(/C=N/NC(=S)Nc2ccccc2)cc1	0%	25%
CC(=O)c1c(C)[nH]c(C(=O)C(C)OC(=O)c2cc(Cl)ccc2F)c1C (configuration not stated)	19%	16%
CC(C)C(=O)Nc1cccc(NC(=O)Nc2cccc(Cl)c2)c1	57%	35%
CC(C)=CCNc1ncnc2c1ncn2[C@@H]1O[C@H](CO)[C@@H](O)[C@H]1O	6%[11.5 µM]	9%
Nc1nccnc1C(=O)NCc1cccnc1	-7%	-16%[1.06 µM]
COc1ccc(/C=C2\Oc3c(ccc(OS(C)(=O)=O)c3C)C2=O)cc1	0%	13%
COc1ccc(CC(=O)Nc2ccc3nc(Nc4ccc(OC)cc4)cc(C)c3c2)cc1	?	0%
SMILES	FMDV FLuc	FMDV Renilla
CCC(=O)N1N=C(c2ccccc2NS(=O)(=O)c2ccccc2)CC1c1ccccc1 (configuration not stated)	-8%	-3%
COCCn1c(SCC(=O)c2ccc3c(c2)OCO3)nc2cc(C(=O)NC(C)C)ccc2c1=O	-9%	-13%
O=C(Nc1ccccc1Oc1ccccc1)c1cccc(CN2CCCC2=O)c1	17%	17%
CC(/C=C/N(C)C)=C\C=[N+](C)C	8.9µM*	4µM*
CN(C)C(=O)c1ccc(-c2ccc(Br)cc2)s1	30%	0%
O=c1[nH]c(SCc2ccccc2)nc2nc[nH]c12	11%	-1%
CC(=O)N1c2c(cc(Br)cc2S(=O)(=O)Nc2ccc(OC(F)(F)F)cc2)CC1C (configuration not stated)	?	190%
CCN1CCN(C(C(=O)O)c2c[nH]c3cc(NC(=O)c4ccccc4)ccc23)CC1 (configuration not stated)	13µM*	1%
O=C(Nc1ccc(C(F)(F)F)cc1)C1CCN(c2nc3ccccc3o2)CC1	-24%	?
N#CCOc1ccc(COc2cccc(C#N)c2)cc1	111%	8%
C=CCNc1nc2c(c(=O)n(C)c(=O)n2C)n1Cc1ccc(Cl)cc1	14µM*	13µM*
C=CC#CC[N+](C)(C)CC#Cc1cccc2ccccc12	4%	-6%
CCn1c(SCC(=O)Nc2ccccc2C(=O)OC)nc2ccsc2c1=O	-12%	9%
COc1ccc(NC(=O)CCc2ncc(-c3ccccc3Cl)o2)c(OC)c1	1%	-9%
O=C(Cc1ccc(F)cc1)N(Cc1ccco1)C1CC1	5%	0%
CCCOc1ccc(C2CC(=O)Nc3c2c(C)nn3-c2ccc3nncn3n2)cc1OCC (configuration not stated)	-4%	-1%
CCCn1c(N(C)Cc2ccccc2)nc2c1c(=O)n(C)c(=O)n2C	14µM*	?
Cc1ccc(-c2csc(NC(=O)c3cnc4c(cnn4C(C)C)c3)n2)cc1C	11µM*	?
COc1cc(NC(=O)c2ncoc2-c2ccc(OC)c(OC)c2)cc(OC)c1	7%	12%
Cc1cccc(Oc2ccc(NC(=O)c3ccc4c(c3)NC(=O)CS4)cc2)c1	?	22µM*
COc1ccccc1NC(=O)Cc1nn(C)c(=O)c2ccccc12	10µM*	10µM*
CCOC(=O)c1ccc(NS(=O)(=O)c2cc(Br)cc3c2N(C(C)=O)C(C)C3)cc1 (configuration not stated)	20µM*	121%
Cc1cccc(C(=O)N2CCN(Cc3ccc(-c4cccc(F)c4)s3)CC2)n1	10µM*	?
O=C(O)c1cc(NCc2ccc(OCc3ccccc3)cc2)ccc1N1CCOCC1	?	28µM*
CC(=O)c1c(C)[nH]c(C(=O)OC(C)c2nc(-c3ccccc3)no2)c1C (configuration not stated)	?	28µM*
SMILES	FMDV FLuc	FMDV Renilla
CCNC(=O)C(=O)NCC(c1ccco1)S(=O)(=O)c1ccc(Cl)cc1 (configuration not stated)	-1%	7%
O=C(Nc1nc2c(s1)CCCCC2)c1ccc(Cl)cc1	-26%	10µM*
Nc1nccnc1C(=O)NCc1ccc(CN2CCCCC2)cc1	0%	0%
CC(=O)NC1=NN(C(C)=O)C2(S1)C(=O)N(CCc1ccccc1)c1c(C)cc(C)cc12 (configuration not stated)	3%	291%
O=C(Nc1ccnn1Cc1cccs1)c1ccc(S(=O)(=O)N2CCCC2)cc1	14µM*	?
CSc1nc2c(c(=O)n(C)c(=O)n2C)n1Cc1cccc2ccccc12	16µM*	14µM*
Cc1nnsc1C(=O)Nc1ccc(S(=O)(=O)N2CCCCC2)cc1	-9%	-3%
C/C(=N\NC(=O)C1CC1c1ccccc1)c1ccncc1 (configuration not stated)	-3%	5%
